Some test systems named below: SK-MEL-2 melanoma; EKVX NSCLC; SN12C renal; UO-31 renal; TK-10 renal; ACHN renal; CAKI-1 renal; A498 renal; MOLT-4 leukemia; CCRF-CEM leukemia.
What all share (assay): NCI-60 one-dose screen, 48 h (100 = growth as untreated, 0 = no growth, -100 = all killed)
Common to all, as to settings: 10 µM

This is part of a sample that, as a whole, favours compounds with a hit. Of some 83,000 tested, about 20% had one in any assay.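 96-well plates, one dose, 48 hours. Percent growth reported; active if below 10.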 Values without a mark were called inactive. The source made the active and inactive calls.

As to `COc1ccc(-c2cc(-c3ccccc3)nc(SCCCC(=O)NO)n2)cc1`, the growth with SK-MEL-2 melanoma was -7.04% (active); in the test on EKVX NSCLC, -23.3% (active); with SN12C renal, -8.2% (active); in the test with UO-31 renal, -52% (active); in the test with TK-10 renal, 6.16% (active); with ACHN renal it was -17.8% (active). The growth was -16.4% (active) with CAKI-1 renal, -44.3% (active) with A498 renal and 4.82% (active) with MOLT-4 leukemia.

`COc1cc(-c2nc3ccccc3o2)cc(CN2CCCCC2)c1O`: the growth was 89.3% in the test with SK-MEL-2 melanoma; 66.5% in the test with EKVX NSCLC; 62.1% in the test on SN12C renal; 43.9% in the test with UO-31 renal; 129% in the test with TK-10 renal; 64.8% in the test on ACHN renal. Moreover, the growth was 85.2% in the test on CAKI-1 renal, 55.2% in the test with A498 renal and 48.8% with MOLT-4 leukemia.

For `Cc1ccc(/C=C/C(=O)C(=O)/C=C/c2ccc(C)cc2)cc1`, the growth in the test with SK-MEL-2 melanoma is 105%; in the test with EKVX NSCLC it was 92.7%; in the test with SN12C renal it was 105%; in the test on UO-31 renal it was 89.7%; in the test on TK-10 renal it was 92%; in the test on ACHN renal it was 104%. Also, the growth in the test with CAKI-1 renal is 94.8%; in the test on A498 renal, 101%; with MOLT-4 leukemia, 91.8%.

Turning to `COc1ccc2cc(-c3nc4ccccc4s3)c(Cl)nc2c1OC`, the growth in the test on SK-MEL-2 melanoma was 95.8%; in the test with EKVX NSCLC, 100%; in the test with SN12C renal, 99.9%; in the test with UO-31 renal, 64%; in the test with TK-10 renal, 118%; in the test with ACHN renal, 96.6%. In addition, the growth in the test with CAKI-1 renal is 94.5%; with A498 renal, 93.1%; in the test with MOLT-4 leukemia, 92.7%.

With `COc1ccc(Cl)cc1Nc1nc(C(F)(F)F)ccc1C(=O)N/N=C/c1cc(OC)c(OC)c(OC)c1`, the growth in the test on SK-MEL-2 melanoma is 9.11% (active); in the test with EKVX NSCLC it was 32.6%; with SN12C renal it was 25.1%; with UO-31 renal, 15.4%; in the test on TK-10 renal, 20.2%; with ACHN renal, 16%. For the same compound, the growth with CAKI-1 renal was 27.6%; in the test on A498 renal, 26.8%; in the test on CCRF-CEM leukemia, 9.22% (active); in the test on MOLT-4 leukemia it was 9.62% (active).

With `CCOC(=O)CN(c1sc(C)c(C)c1C(=O)OCC)S(=O)(=O)c1ccc(C)cc1`, the growth is 127% with SK-MEL-2 melanoma; 101% in the test on EKVX NSCLC; 87% in the test with SN12C renal; 80.7% in the test on UO-31 renal; 121% in the test with TK-10 renal; 98.1% in the test with ACHN renal. Further, the growth was 72.8% in the test with CAKI-1 renal, 106% in the test with A498 renal, 94.4% with CCRF-CEM leukemia and 97% with MOLT-4 leukemia.

`COc1cc(-c2csc(NC(=O)Nc3ccc(Cl)c(C(F)(F)F)c3)n2)cc(OC)c1OC`: the growth in the test with SK-MEL-2 melanoma is -14.3% (active); in the test with EKVX NSCLC, 2.12% (active); with SN12C renal it was -11.3% (active); in the test with UO-31 renal it was -1.04% (active); in the test with TK-10 renal, -4.34% (active); in the test on ACHN renal, -8.21% (active). Also, the growth with CAKI-1 renal was 6.78% (active); in the test with A498 renal it was -15.7% (active); in the test with MOLT-4 leukemia, 2.65% (active).

In the case of `OCC1OC(n2ccc3c(NO)ncnc32)C(O)C1O` (stereo unspecified), the growth was -78.6% (active) in the test with SK-MEL-2 melanoma; -15.3% (active) in the test with EKVX NSCLC; -27.2% (active) in the test with SN12C renal; -25% (active) in the test on UO-31 renal; -15.1% (active) with TK-10 renal; -15.3% (active) in the test with ACHN renal. Further, the growth in the test on CAKI-1 renal was 1.77% (active); in the test on A498 renal, -51.1% (active); in the test on CCRF-CEM leukemia it was -8.6% (active); in the test with MOLT-4 leukemia it was -32.9% (active).

For the compound `O=C(N/N=C/c1cc([N+](=O)[O-])ccc1O)c1cccc2ccccc12`, the growth with SK-MEL-2 melanoma was 66.4%; in the test on EKVX NSCLC it was 33.5%; with SN12C renal, 51.1%; in the test on UO-31 renal, 19.1%; with TK-10 renal, 46.3%; in the test on ACHN renal, 15.7%. For the same compound, the growth with CAKI-1 renal is 19.9%; in the test with A498 renal it was 62.4%; in the test on CCRF-CEM leukemia, -8.77% (active); with MOLT-4 leukemia, 9.21% (active).

Take `COc1cc(C(=O)N2CCN(c3cc4c(cc3F)c(=O)c(C(=O)NO)cn4C3CC3)CC2)cc(OC)c1OC`: the growth with SK-MEL-2 melanoma is 90.2%; in the test on EKVX NSCLC, 89.5%; with SN12C renal it was 108%; in the test on UO-31 renal it was 92.1%; with TK-10 renal, 87.4%; with ACHN renal, 101%. In addition, the growth in the test with CAKI-1 renal is 94.4%; with A498 renal, 91.4%; in the test on MOLT-4 leukemia, 103%.

As for `Nc1ccc(CC[C@H]2CCC/C=C/[C@@H]3C[C@H](O)C[C@H]3[C@H](O)/C=C/C(=O)O2)cc1`, the growth in the test with SK-MEL-2 melanoma was -25.9% (active); with EKVX NSCLC, 8.9% (active); with SN12C renal it was 7.47% (active); with UO-31 renal, 2.24% (active); in the test on TK-10 renal, -53.8% (active); with ACHN renal, 10%. In addition, the growth in the test on CAKI-1 renal is 7.49% (active); in the test with A498 renal, -32.4% (active); in the test on CCRF-CEM leukemia, -3.7% (active); with MOLT-4 leukemia, -18.8% (active).

In the case of `COc1ccc(C(=O)N/N=C/c2cc(C(F)(F)F)ccc2Cl)cc1`, the growth in the test on SK-MEL-2 melanoma was 104%; in the test with EKVX NSCLC it was 75.7%; in the test on SN12C renal, 93.6%; with UO-31 renal, 88.9%; with TK-10 renal, 107%; with ACHN renal it was 108%. Also, the growth is 89.2% in the test with CAKI-1 renal, 67% in the test with A498 renal and 92.5% in the test with MOLT-4 leukemia.

Regarding `CCCc1cn(CC(=O)Nc2nc3ccccc3s2)nn1`, the growth with SK-MEL-2 melanoma was 105%; with EKVX NSCLC it was 101%; with SN12C renal, 98.5%; in the test with UO-31 renal, 65.9%; with TK-10 renal, 103%; in the test with ACHN renal, 101%. The growth in the test on CAKI-1 renal was 87.6%; with A498 renal, 129%; with MOLT-4 leukemia, 110%.

Take `O=C(CSc1nnc(-c2cccnc2SCc2ccccc2)o1)Nc1nc(Cl)cc(Cl)n1`: the growth in the test with SK-MEL-2 melanoma was 102%; with EKVX NSCLC, 103%; with SN12C renal, 103%; in the test on UO-31 renal it was 67.7%; in the test on TK-10 renal it was 109%; with ACHN renal, 103%. Moreover, the growth in the test on CAKI-1 renal is 95.8%; in the test on A498 renal, 112%; in the test on MOLT-4 leukemia it was 95.7%.

On to `CC(C)(C)c1ccc(S(=O)(=O)Oc2ccc(NC(=O)C3CCCCC3)cc2)cc1`, for which the growth was 31.6% in the test with SK-MEL-2 melanoma; 23.8% with EKVX NSCLC; 60.2% with SN12C renal; 38% with UO-31 renal; 57.8% with TK-10 renal; 25.7% in the test on ACHN renal. Moreover, the growth is 58.3% with CAKI-1 renal, 90% in the test on A498 renal and 33.5% in the test with MOLT-4 leukemia.

`COc1ccc2nc3cc(Cl)ccc3c(NCCCNCCO)c2c1`: the growth in the test with SK-MEL-2 melanoma is -87.7% (active); in the test on EKVX NSCLC, -12.9% (active); in the test with SN12C renal it was 5.95% (active); in the test with UO-31 renal it was -11.5% (active); in the test on TK-10 renal, -29.4% (active); in the test with ACHN renal, -9.61% (active). Moreover, the growth in the test with CAKI-1 renal is 18.7%; in the test on A498 renal, -57% (active); with CCRF-CEM leukemia, -1.87% (active); with MOLT-4 leukemia, 2.6% (active).

In the case of `O=C(CCCSc1nc(-c2ccc(Cl)cc2)cc(-c2ccc(Cl)cc2)n1)NO`, the growth is 20.8% in the test with SK-MEL-2 melanoma; -19.7% (active) in the test on EKVX NSCLC; 4.81% (active) in the test with SN12C renal; -34.9% (active) in the test with UO-31 renal; 24.3% in the test with TK-10 renal; 2.26% (active) in the test with ACHN renal. Further, the growth in the test with CAKI-1 renal was 2.08% (active); in the test on A498 renal, -3% (active); with MOLT-4 leukemia it was 4.91% (active).

Regarding `CC(C)(C)OC(=O)CN1CCc2c(sc3ncnc(N/N=C/c4ccccc4Br)c23)C1`, the growth with SK-MEL-2 melanoma is 87.4%; in the test on EKVX NSCLC it was 44.5%; with SN12C renal, 73.3%; with UO-31 renal, 37.6%; with TK-10 renal, 90.8%; in the test with ACHN renal, 56.6%. Besides, the growth with CAKI-1 renal was 51.3%; in the test on A498 renal, 77%; in the test on MOLT-4 leukemia, 11.1%.

As for `N#Cc1c(N)nc(-c2cc(F)cc(C(F)(F)F)c2)nc1-c1ccccc1F`, the growth is 90.4% with SK-MEL-2 melanoma; 38.6% with EKVX NSCLC; 24.9% in the test on SN12C renal; 33.3% in the test with UO-31 renal; 38.1% with TK-10 renal; 2.03% (active) in the test with ACHN renal. Moreover, the growth in the test on CAKI-1 renal was 78.1%; with A498 renal it was 5.56% (active); with MOLT-4 leukemia, 50.1%.

Regarding `C[C@@H](C[C@H](CCO)c1ccccc1)c1ccc2ccccc2c1`, the growth with SK-MEL-2 melanoma was -0.232% (active); with EKVX NSCLC, -44% (active); in the test on SN12C renal, -80.8% (active); in the test on UO-31 renal it was -86% (active); with TK-10 renal it was -6.8% (active); in the test with ACHN renal, -91.3% (active). Moreover, the growth was 10.5% in the test on CAKI-1 renal, -0.126% (active) in the test on A498 renal and -54.2% (active) in the test on MOLT-4 leukemia.

The record behind these values is PubChem BioAssay (NCI).
